# The supplement of paper PMC6555819
# Columns and labels:
# Assay in all cases: PBM binding z-score (relative to random genomic background probes); higher = stronger binding; sequences stand for … in GC…GCGATTGACAGCGTAGAATGAAGG
# [1] = test system: FXR:RXRa (NR concentration 270 nM, RXRa partner concentration 90 nM)
# Method in brief: (§1)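 Binding z-scores were set against random background probes. The data came from custom Agilent 4×180K protein-binding microarrays carrying double-stranded probes with 34-nt variable regions, incubated 1 h with ligand-free nuclear receptor dimers. Partner-specific antibodies detected binding, and scanned fluorescence was regression-normalized.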
# [2] = test system: LXRa:RXRa (NR concentration 270 nM, RXRa partner concentration 90 nM)
# Method in brief: as §1
# [3] = test system: LXRa homodimer (NR concentration 270 nM)
# Method in brief: as §1
# [4] = test system: LXRb:RXRa (NR concentration 270 nM, RXRa partner concentration 90 nM)
# Method in brief: as §1
# [5] = test system: LXRb homodimer (NR concentration 270 nM)
# Method in brief: as §1
# [6] = test system: PPARa:RXRa (NR concentration 270 nM, RXRa partner concentration 90 nM)
# Method in brief: as §1
# [7] = test system: PPARg:RXRa (NR concentration 180 nM, RXRa partner concentration 90 nM)
# Method in brief: as §1
# [8] = test system: PPARg:RXRa 270nM:90nM, anti-RXR (NR concentration 270 nM, RXRa partner concentration 90 nM)
# Method in brief: as §1
# [9] = test system: PPARg:RXRa 30nM:10nM, anti-RXR (NR concentration 30 nM, RXRa partner concentration 10 nM)
# Method in brief: as §1
# [10] = test system: PPARg:RXRa 90nM:30nM, anti-RXR (NR concentration 90 nM, RXRa partner concentration 30 nM)
# Method in brief: as §1
Sequence,PBM binding z-score [1],PBM binding z-score [2],PBM binding z-score [3],PBM binding z-score [4],PBM binding z-score [5],PBM binding z-score [6],PBM binding z-score [7],PBM binding z-score [8],PBM binding z-score [9],PBM binding z-score [10]
CCTACTGGGCCAAATGTCATTGATTCCAATGCTC,0.068,-0.00295,-0.00298,0.307,-0.155,3.42,7,7.26,6.52,7.54
ATATGTAGGCTAGCTGGGGTCATTCAGACTAGGC,3.46,3.2,1.14,3.49,-0.151,4.32,3.2,3.64,1.1,2.83
ATCTCTAGGTAAAGTTAGTTCAGTGAATGCAAAT,0.83,3.72,0.641,0.747,0.893,0.661,0.555,1.07,0.112,1.03
CCGACTGGGGCATAAGGTGACCATAAGCCAGCCC,-0.111,-0.426,-0.561,-0.432,-1.62,1.3,2.04,2.92,0.757,2.38
GCGACTGGGGCATGAGCAGGTTACCATAACTTAA,-0.261,-0.325,-0.638,0.484,-1.12,1.1,1.08,1.11,-0.134,0.437
CCAGACCGGTGAAAGGTAACTCAGTCTGGTACGC,-0.0585,0.0819,-0.526,0.182,-0.601,2.13,2.61,4.02,1.71,3.56
AGAATGAGGTTAATATCAGGGAAACAGAATACAT,1.64,3.39,0.149,2.17,0.272,2.98,2.46,2.14,0.981,1.48
TCGATTAGGTTACCAATGGGGCATTCAGCTTTCT,0.297,1.49,-0.396,1.29,-0.254,1.21,-0.163,1.5,2.68,2.26
CCTCGGAGAACAACAGGAGGTCAGAGCTGCCAGA,0.847,1.87,1.86,1.46,-0.303,1.82,0.213,-0.135,-1.02,-0.29
AGTCAAAGTTCACTAGGTAACGCAAGATTCAGCT,5.26,4.86,2.69,2.93,0.956,4.83,7.22,6.82,3.62,6.03
GCTATTAGTTGAAAGGGCAAACGAATGATTCTCG,0.733,0.93,0.494,1.13,-0.0679,2.7,2.92,4.48,2.73,4.34
ATACCAAGGTGATCCTGAGGTCGTTGATACTAAC,2.37,2.1,0.935,1.98,0.354,2.1,0.744,0.547,0.147,0.197
CATACTAGGTCACCGGAAGGTCAAAGTCCGCATG,5.94,6.26,5.63,5.54,2.08,5.71,8.32,7.18,4.5,6.47
ACTAGTTGGCCAGCTGAGGTCACACACAATTCGG,2.99,2.85,1.49,3.25,-0.00517,3.54,1.55,1.67,0.296,1.05
GCTAGTAGTTGAAAGGGCAACCGAATGATTCTCG,0.181,0.507,0.0629,0.605,-0.496,2.52,4.19,5.71,4.3,5.8
AATACAGGGTCACTAGGCCAGTGTAGGTACGAAT,5.94,5.39,1.08,3.91,0.765,5.69,7.83,6.59,3.05,5.85
CCTGCTGGGCCAAAGGTCATTGATTCCAATGCTC,5.24,5.14,3.92,4.66,0.872,5.78,9.98,8.99,8.27,9.45
GCTTACGGGTCAACGGTTATAGCATGAATAGAAT,5.44,3.55,-0.033,3.68,-0.198,5.55,6.07,5.8,3.19,5.2
TCATATAGGTAATACAAGTGAAAGTCGGCATCTA,1.52,1.28,0.46,1.17,0.185,1.59,1.39,2.52,4.29,3.28
CCTAGCAGGTCAATCTGGGTCACTCAAGGCTTGA,5.49,6.27,1.3,4.34,0.627,4.97,4.83,5.3,2.13,4.43
TCATATAGGTAAATCCTAGGTGAAAGTCCGATCT,0.916,0.69,-0.094,0.537,-0.0667,1.47,0.85,2.16,3.66,2.72
AGATGTAGGTTATCGGGTCATTCAGTTTGCGCAT,3.31,3.21,1.64,3.01,0.639,4.89,6.25,5.84,3.56,5.27
TAGCCTAGGTCAGATCGGGCCAATATACGCTATA,1.51,1.46,0.0992,1.22,0.0531,1.79,0.875,0.613,-0.00847,0.383
AGAATGAAGTTATACGTAGATCAGGGAAGAAAGT,-0.499,-0.297,-0.439,-0.59,-0.391,-0.311,0.842,-0.228,0.0525,-0.163
